PI4K2A inh = blocks human PI4K2A kinase activity | 420,000 tested, 0.13% active | activity change, negative = inhibition, % at 76.9 µM | AID 1346378 | Q9BTU6 | purified PI4K2A, ADP-Glo luminescence, 1 h; stronger effect = lower value; in the data active = activity change below about -50%; inconclusive = mostly about -30% to -49%;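 note: -100% = wells without enzyme as full effect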
Target sequence (Q9BTU6 whole entry, looked up): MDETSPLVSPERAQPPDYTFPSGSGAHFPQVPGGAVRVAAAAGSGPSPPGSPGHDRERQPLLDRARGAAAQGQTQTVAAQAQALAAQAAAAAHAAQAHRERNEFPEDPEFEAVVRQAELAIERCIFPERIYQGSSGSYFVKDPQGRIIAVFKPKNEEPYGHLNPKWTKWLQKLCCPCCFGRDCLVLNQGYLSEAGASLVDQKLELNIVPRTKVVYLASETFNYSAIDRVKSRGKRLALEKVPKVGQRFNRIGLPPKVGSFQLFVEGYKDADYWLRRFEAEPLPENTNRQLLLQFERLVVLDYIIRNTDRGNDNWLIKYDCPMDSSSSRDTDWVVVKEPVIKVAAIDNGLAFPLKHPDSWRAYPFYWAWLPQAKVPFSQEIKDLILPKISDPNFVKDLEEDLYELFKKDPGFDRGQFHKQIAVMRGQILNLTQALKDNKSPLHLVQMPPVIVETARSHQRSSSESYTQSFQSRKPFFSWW
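In this quantitative HTS, ADP production by PI4K2A was quantified luminescently after 1 h at ambient temperature; 100 microM adenosine served as plate-quality control.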
APEX1 inh = inhibitors of human APE1 endonuclease. P27695. recombinant APE1, TAMRA/BHQ-2 abasic DNA cleavage fluorescence. Potency, µM (top dose mostly 65.8 µM), inactives show at the highest dose activity change, negative = inhibition, usual class: inhibitors. 350,000 tested, 0.35% active. AID 2517;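 note: potency is the fitted concentration of half-maximal effect; plate controls were vehicle for no effect and reference inhibitor for full effect; nearly all actives have a fitted effect of over 55% in size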
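Measures dequenching upon AP-site incision of a 5'-TAMRA/3'-BHQ-2 THF-containing duplex, 50 nM; human APE1 0.75 nM after 15 min room-temperature exposure to compound; kinetic three-point read at one-minute spacing.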
FEN1 inhibitor = blocks human flap endonuclease 1; P39748; Recombinant FEN1 flap cleavage, fluorescence, 15 min; Potency, µM (doses to about 114 µM), for inactives: at the top dose activity change, negative = inhibition, most hits filed as inhibitors; 390,000 tested, 0.35% active; AID 588795; note: potency is the fitted concentration of half-maximal effect; nearly all actives have a fitted effect of over 65% in size
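FEN1 at 10 nM, compound pretreatment for 15 min (room temperature), 50 nM final substrate to initiate; endpoint reads at 0 and 15 min; DMSO-only plates used as vehicle background.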
Tb PFK inh = inhibitors of T. brucei phosphofructokinase; O15648; T. brucei PFK, ADP-Glo luminescence; Potency, µM (doses to about 57.5 µM), for the others: at the highest dose activity, negative = inhibition, hits mostly inhibitors; 330,000 tested, 0.17% active; AID 485367;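 note: potency is the fitted concentration of half-maximal effect; 0% = uninhibited 1x PFK enzyme wells and -100% = no-enzyme wells; nearly all actives have a fitted effect of over 60% in size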
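1.25 nM PFK with 0.5 mM F6P and 0.1 mM ATP in 0.1 M TEA pH 8.0, 5 mM MgCl2, incubated 45 min at room temperature; ADP measured by ADP-Glo luminescence; compounds titrated up to 57 uM.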
TDP1 block = TDP1 (human) enzyme inhibition. Q9NUW8. recombinant TDP1, AlphaScreen DNA substrate cleavage. Potency, µM (series often up to 130 µM), inactives show at the top dose activity change, negative = inhibition, hits mostly inhibitors. 350,000 tested, 0.28% active; note: potency is the fitted concentration of half-maximal effect; nearly all actives have a fitted effect of over 40% in size
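Recombinant E. coli-expressed Tdp1 (1 nM) preincubated with compound 15 min at RT, then 5'-biotin/3'-phosphotyrosine-FITC DNA substrate (15 nM) added for 5 min. AlphaScreen beads (10 ug/ml) added, 10 min RT; tyrosine-FITC cleavage read as signal loss.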
Tb PGK inh = blocks T. brucei phosphoglycerate kinase; P07378; PGK/GAPDH coupled, Kinase-Glo luminescence, 60 min; Potency, µM (doses to about 57.5 µM), inactives show at the top dose activity change, negative = inhibition, hits mostly inhibitors; 380,000 tested, 0.043% active; AID 602233; note: potency is the fitted concentration of half-maximal effect; nearly all actives have a fitted effect of over 60% in size
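Luminescent ATP detection (Kinase-Glo Plus) follows a 60-minute room-temperature incubation, with wells lacking PGK as controls. Buffer: 100 mM TEA (pH 7.6), 5 mM MgCl2, 0.01% Tween-20. Coupling enzyme GAPDH (100 nM final) supplies unstable 1,3-BPG in-well.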
An asterisk follows results filed as active; i = inactive; ? = inconclusive; . = no result given; [ ] = another dose, or the depositor's remark. Hits are enriched below; roughly 0.8% of the tested compounds scored in any of these assays. Unless noted, calls come from the whole dose curve; as a rule, active = well fitted curve in the direction sought with a large enough effect; inconclusive = small, poorly fitted or top-dose-only effect, or another doubt; inactive = no such curve, though single readings can be large; an effect the other way counts as inactive or inconclusive. Unless noted, % is set by controls: 0 for no effect and ±100 for the full control effect.

SMILES	PI4K2A inh	APEX1 inh	FEN1 inhibitor	Tb PFK inh	TDP1 block	Tb PGK inh
O=C(N/N=C/c1ccc([N+](=O)[O-])cc1)c1ccc2nc[nH]c2c1	0	-5%	-11%	-14%	2%	3%
Cc1csc2ncc(C(=O)NCc3ccco3)c(=O)n12	0	?	-14%	-12%	45µM*	-10%
Cc1ccccc1NC(=S)Nc1cccc2cnccc12	-23	?	-8%	2%	-5%	-5%
COc1ccc(CCN2C(=O)c3cccc4cccc(c34)C2=O)cc1OC	-5	0%	11%	2%	-2%	-10%
Cc1ccc(N=Cc2cccc(O)c2O)c(C)c1	.	-11%	4.5µM*	-25%	12%	.
O=C(O)c1ccccc1OC1=NS(=O)(=O)c2ccccc21	.	.	.	.	2%	.
O=C(c1ccccc1O)N(Cc1ccccc1)Cc1ccccc1	.	.	.	.	1%	.
COC(=O)C[C@H]1c2cc(F)ccc2S(=O)(=O)N1c1ccccc1	-1	.	4%	.	.	6%
CN(C)c1ccc(Cc2cc3c(O)ccc(O)c3cc(Cc3ccc(N(C)C)cc3)c2=O)cc1	-56*	.	40µM*	.	.	-30%
Cc1ccc(C(=O)OCc2nnc(-c3ccccc3)o2)s1	1	-4%	-3%	1%	-5%	-9%
Cc1c(P(=S)(c2ccccc2)c2ccccc2)[n+]2ccccc2n1Cc1ccccc1	.	.	.	.	1%	.
O=C(OCC(=O)N1CCCC1=O)c1nc(Cl)c(Cl)c(Cl)c1Cl	-11	?	-8%	-21%	45µM*	-11%
COc1cccc(C2CC(c3cccs3)=NN2C(=O)CSc2nc3c(cnn3-c3ccc(F)cc3)c(=O)[nH]2)c1OC (configuration not stated)	-5	4%	18µM*	-5%	3%	-3%
Cc1ccccc1NC1=C/C(=N\S(=O)(=O)c2ccc(C(=O)O)cc2)c2ccccc2C1=O	?	-8%	50µM*	-3%	5%[0.0935 µM]	-6%
OCC1OC(Oc2cccc3ccccc23)C(O)C(O)C1O (configuration not stated)	-8	-1%	1%	1%	.	-3%
CCc1oc(C(=O)O)cc1COC	0	?	1%	-15%	56µM*	-20%
COc1ccc(Cl)cc1Nc1nnc(-c2ccncc2)s1	8	8.4µM*	-5%	5%	.	-10%
O=c1ccc2ccc(O)c(O)c2o1	-3	13µM*	7.5µM*	.	?	.
COc1cc(C(=O)NC2CCN(C)CC2)ccc1Nc1ncc2c(n1)N(C1CCCC1)CCC(=O)N2C(C)C	-1	.	-14%	.	.	5%
N/C(=N\OC(=O)c1ccccc1)c1ccccn1	-67*	19%	0%	?	-10%	?
COc1cc(/C=C(\C#N)C(=O)Nc2ccc(C(=O)O)cc2)ccc1OC(=O)c1cccc(F)c1	4	?	?	0%	50µM*	-3%
OC[C@H]1O[C@@H](O[C@H]2[C@H](O)[C@@H](O)[C@H](O)O[C@@H]2CO)[C@H](O)[C@@H](O)[C@@H]1O	.	-1%	.	.	.	.
COc1cc(-c2nnc(COC(=O)c3ccc(C)o3)o2)cc(OC)c1OC	-5	24µM*	0%	?	20µM*	-19%
COc1ccc(C(=O)O/N=C(/c2ccccc2)c2ccncc2)cc1	-4	12%	-15%	-7%	7%	-7%
O=c1ccc(NS(=O)(=O)c2ccccc2Cl)cn1Cc1ccc(Cl)c(Cl)c1	-17	-6%	71µM*	-14%	6%	-7%
SMILES	PI4K2A inh	APEX1 inh	FEN1 inhibitor	Tb PFK inh	TDP1 block	Tb PGK inh
Cc1ccc(S(=O)(=O)N2CC[C@@]3(Cc4ccccc4)Cc4ccccc4C[C@@H]23)cc1	3	.	.	.	.	.
CCOC(=O)Cc1csc(SCC(=O)Nc2sc3c(c2C(N)=O)CCC3)n1	-8	?	56µM*	?	?	-19%
Nc1cc(C(=O)O)c(O)c(S(=O)(=O)O)c1	.	28µM*	.	.	.	.
COc1cc(F)c(S(=O)(=O)N2CCCN(S(=O)(=O)c3cccc(NC(C)=O)c3)CC2)c(F)c1	.	.	.	.	0%	.
Cc1ccc(S(=O)(=O)N2CCCC2C(=O)N2CCc3ccccc3C2)cc1 (configuration not stated)	-5	.	.	.	.	.
Oc1ccc(NCc2ccccc2OCc2ccc(Cl)cc2)cc1	-53*	.	-15%	.	2%	8%
O=C(O)C1=C(C(=O)O)C2C=CC1C2	1	.	-2%	.	.	11µM*
CN[C@@H]1[C@@H](O[C@H]2O[C@H](CO)[C@@H](N)[C@H](O)[C@H]2O)O[C@H]2C[C@@H](N)[C@@H](O[C@H]3[C@H](O)[C@@H](O)[C@H](N)C[C@@H]3N)O[C@@H]2[C@@H]1O	.	2%[21 µM]	.	.	.	.
CCc1noc(C)c1C(=O)OC(C)C(=O)c1c(C)[nH]c2ccccc12 (configuration not stated)	-1	11%	-18%	-13%	0%	-1%
C=CC1=C(C)C2=NC1=CC1=NC(=CC3=NC(=CC4=NC(=C2)C(C)=C4CCC(=O)O)C(CCC(=O)O)=C3C)C(C=C)=C1C.[Zn]	.	4.5µM*	.	.	.	.
O=C(COC(=O)c1ccc([N+](=O)[O-])o1)c1ccccc1	-2	-2%	-14%	0%	4%	4%
O=C(Nc1noc2ccccc12)c1ccc(F)cc1	-56*	.	2%	.	5%	.
O=c1[nH]c2ccccc2c(=O)n1CCCl	-5	.	.	.	.	.
O=[N+]([O-])c1c(NCCCO)cc(Sc2nc3ccccc3s2)c2nonc12	?	-7%	40µM*	?	6%	-4%
NS(=O)(=O)c1ccc(CCNC(=O)COC(=O)Cc2ccc([N+](=O)[O-])cc2)cc1	-4	-5%	-8%	-5%	0%	i
O=C1c2ccccc2C(=O)c2c(NCCCN(CCO)CCO)cccc21	-5	?	20µM*	1%	4%	-14%
CCN(Cc1ccccc1)S(=O)(=O)c1ccccc1Br	-2	6%	-2%	-1%	-15%[56.1 µM]	-9%
S=c1[nH]nc(-c2cc(-c3ccco3)[nH]n2)n1-c1ccccc1Cl	-4	14µM*	?	0%	3.5µM*	-10%
O=C(N/N=C/c1ccc(O)cc1O)c1ccc(CN2C(=O)c3cccc4cccc2c34)cc1	3	-2%	-19%	6%	6%	-8%
Nc1ccc(C(=O)N2CC3CC(CN(Cc4ccccc4)C3)C2)cc1	1	.	.	.	.	.
COCCn1c(SCC(=O)Nc2cccc(C)c2C)nc2c(oc3ccccc32)c1=O	-66*	.	4%	.	2%	-1%
